14 compounds from PubChem BioAssay (NCATS) can be followed below.

“And” between values parts separate entries of the source, which are not always exact repeats. Equal values may be shown once. Results filed as inconclusive are left out. The source made the active and inactive calls. Unless noted, calls come from the whole dose curve; as a rule, active = well fitted curve in the direction sought with a large enough effect; inconclusive = small, poorly fitted or top-dose-only effect, or another doubt; inactive = no such curve, though single readings can be large; an effect the other way counts as inactive or inconclusive.

Assay [1] is described as follows: qHTS Assay for Identifying Gametocytocidal Compounds (AID 743244).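 For max response: % is set by controls: 0 for no effect and ±100 for the full control effect; actives lower the fluorescent signal which means gametocytes are killed.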 Note: potency is the fitted concentration of half-maximal effect. The following applies: P. falciparum 3D7 stage III-V gametocytes, alamarBlue, 72 h; max response: stronger effect = lower value. The gist of the method: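 Stage III-V P. falciparum 3D7 gametocytes, 20,000 per well, were exposed to compounds for 72 h at 37C, 5% CO2. AlamarBlue was then added for 24 h and viability was read as fluorescence at Ex 525/Em 598 nm.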

Assay [2] is described as follows: qHTS assay for small molecule antagonists of the retinoid-related orphan receptor gamma (ROR-gamma) signaling pathway - cell viability counter screen (AID 720652; active = well fitted curve in the direction sought with a large enough effect in the repeat runs; an effect the other way counts as inactive or inconclusive;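 note: potency is the fitted concentration of half-maximal effect; compound exposure lasted 16 hr before ATP read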). The method, boiled down:
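Cytotoxicity is quantified via intracellular ATP (CellTiter-Glo luminescence) in doxycycline-induced CHO ROR response element-luciferase reporter cells treated with compound for 16 hr at 37 C, 5% CO2.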

For assay [3], the target named is T1, Hexokinase-4 (Homo sapiens) + Glucokinase regulatory protein (Homo sapiens) (UniProt P35557+Q14397). Nature of the assay: qHTS assay for inhibitors of recombinant human GCK-GKRP interaction: Diaphorase-coupled assay (AID 743205). The method, boiled down:
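Inhibitors of the GCK–GKRP complex relieve GKRP suppression of GCK, detected through a G6PDH–diaphorase cascade reducing resazurin. Human GST-GCK and FLAG-GKRP are used at 10 nM with 5 mM glucose and 0.4 mM ATP.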
Background: Quantitative high-throughput screening tests each substance at several concentrations.

Assay [4] deals with T1, Hexokinase-4 (Homo sapiens) + Glucokinase regulatory protein (Homo sapiens). Nature of the assay: qHTS assay for inhibitors of recombinant human GCK-GKRP interaction: ADP-Glo assay (AID 743206).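 Note: plate controls were DMSO plus enzyme for no effect and no enzyme for full effect.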 The gist of the method: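 GST-GCK and FLAG-GKRP (15 nM each in the dispensed mix, with 2 uM S6P) react with 0.4 mM ATP and 5 mM glucose (final) in Hepes pH 7.6 for 60 min at room temperature. ADP is measured by ADP-Glo luminescence.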

Assay [5] has the same target. Nature of the assay: qHTS assay for inhibitors of recombinant human GCK-GKRP interaction: HTRF assay (AID 743207).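 Note: 0% = DMSO with GCK present and -100% = DMSO wells lacking GCK.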 The gist of the method:
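Steps: dispense GCK–GKRP complex (5 nM each, GST- and FLAG-tagged) with 2 uM S6P; pin in compounds; add XL665/Eu-cryptate-labelled antibodies; incubate 60 min at room temperature; read time-resolved FRET at 665 and 615 nm.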

Assay [6] is described as follows: qHTS assay for small molecule agonists of the antioxidant response element (ARE) signaling pathway measured by Nrf2-dependant transcriptional activity (AID 720636; active = well fitted curve in the direction sought with a large enough effect in the repeat runs; an effect the other way counts as inactive or inconclusive;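 note: HepG2 cells with an ARE-driven luciferase reporter; % of control where 0% means no effect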). The gist of the method:
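Attachment 6 hr at 37 C, then compound versus DMSO vehicle for 16 hr in ARE-luc HepG2 cells (1% dialyzed FBS); luminescence recorded 30 min after ONE-Glo addition at room temperature.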

Assay [7] in a line: qHTS profiling for inhibitors of Plasmodium falciparum (3D7) proliferation (AID 743322).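 Note: infected erythrocytes exposed to compound for 72 h before lysis; 100% = DMSO vehicle wells and 0% = 0.29 µM artemisinin.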 The following applies: P. falciparum 3D7 proliferation; at 28.7 µM (top of the series). The method, boiled down:
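Erythrocytes infected with P. falciparum (0.3% parasitemia, 2.5% hematocrit) incubated with compounds 72 h at 37 C, 5% CO2. Lysis with saponin/Triton buffer containing SYBR Green I, overnight at room temperature in the dark; DNA fluorescence (485/535 nm) normalised to 0.29 uM artemisinin and DMSO.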

Assay [8] is described as follows: qHTS assay for cell viability of HEK293 cells (AID 743288). Note: % is set by controls: 0 for no effect and ±100 for the full control effect; nearly all actives have a fitted effect of over 50% in size. The following applies: ATP luminescence (CellTiter-Glo), 18 h; max response: stronger effect = lower value. The gist of the method:
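The Tox21 protocol used parental HEK293 cells treated for 18 h at 37 C with compounds delivered by pintool; ATP-coupled luminescence after 30 min at room temperature gave viability.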

Assay [9] can be described thus: qHTS assay for cell viability of the p53RE-bla HCT-116 cell line (AID 743292). Note: potency is the fitted concentration of half-maximal effect; nearly all actives have a fitted effect of over 55% in size. The method, boiled down:
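Compound-exposed HCT-116 (p53RE-bla) cells, 4,000 per well, were kept 16 h at 37 C following a 5 h preincubation. Cell number was estimated from total ATP by CellTiter-Glo luminescence read after 30 min at room temperature.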

T1 sequence (P35557 whole entry, looked up): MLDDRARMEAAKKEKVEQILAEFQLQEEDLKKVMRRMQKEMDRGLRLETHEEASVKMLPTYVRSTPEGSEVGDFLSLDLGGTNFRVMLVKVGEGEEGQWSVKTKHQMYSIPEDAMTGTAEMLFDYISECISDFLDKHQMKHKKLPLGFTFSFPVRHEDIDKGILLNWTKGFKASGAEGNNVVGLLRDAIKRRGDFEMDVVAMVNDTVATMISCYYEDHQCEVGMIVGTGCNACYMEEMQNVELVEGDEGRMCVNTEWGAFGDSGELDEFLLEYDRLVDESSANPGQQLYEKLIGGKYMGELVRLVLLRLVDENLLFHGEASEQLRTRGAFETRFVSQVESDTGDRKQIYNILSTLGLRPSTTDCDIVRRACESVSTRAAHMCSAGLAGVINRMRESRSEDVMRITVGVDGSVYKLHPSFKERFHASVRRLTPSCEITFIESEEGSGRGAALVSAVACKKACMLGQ
T1 sequence (Q14397 whole entry, looked up): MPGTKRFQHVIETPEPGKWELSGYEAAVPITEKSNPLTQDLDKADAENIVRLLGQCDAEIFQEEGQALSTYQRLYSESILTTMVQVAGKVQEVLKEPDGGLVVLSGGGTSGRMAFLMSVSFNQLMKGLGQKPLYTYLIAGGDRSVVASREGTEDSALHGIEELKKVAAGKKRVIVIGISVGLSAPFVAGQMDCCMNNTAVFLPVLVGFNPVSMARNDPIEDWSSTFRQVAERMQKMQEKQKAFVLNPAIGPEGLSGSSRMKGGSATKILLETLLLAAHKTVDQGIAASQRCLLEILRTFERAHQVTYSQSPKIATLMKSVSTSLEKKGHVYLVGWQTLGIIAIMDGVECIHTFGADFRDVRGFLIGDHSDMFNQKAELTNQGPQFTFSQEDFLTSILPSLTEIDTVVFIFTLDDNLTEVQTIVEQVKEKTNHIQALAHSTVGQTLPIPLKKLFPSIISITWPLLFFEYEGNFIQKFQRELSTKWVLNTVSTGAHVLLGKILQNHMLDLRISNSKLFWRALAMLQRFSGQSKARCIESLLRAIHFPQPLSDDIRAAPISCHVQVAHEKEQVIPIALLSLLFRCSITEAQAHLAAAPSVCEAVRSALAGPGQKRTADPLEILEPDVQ

Turning to `Cc1ccc2c(c1)C1CN(C)CCC1N2` (configuration not stated), the max response in assay [1] was -7.38% (inactive).

Regarding `CN1C(=S)CN=C(c2ccccc2)c2cc(Cl)ccc21`, in assay [1], the max response is -6.22% (inactive).

Take `CN(C)[C@@H]1C(=O)C(C(N)=O)=C(O)[C@@]2(O)C(=O)C3=C(O)c4c(O)cccc4[C@@](C)(O)[C@H]3C[C@@H]12`: the max response in assay [1] was 8.32% (inactive).

Take `CC(=O)Oc1ccccc1C(=O)Nc1ncc([N+](=O)[O-])s1`: the Potency in assay [2] was 5.96 µM (active). Moreover, the max response in [1] was 33.5% (inactive).

In the case of `CCCC1CCCCN1` (configuration not stated), the max response in assay [1] was -2.88% (inactive).

In the case of `CCN(CC)C(=O)N[C@@H]1C=C2c3cccc4[nH]cc(c34)C[C@@H]2N(C)C1`, the Potency in assay [1] was 20 µM (active).

As for `CC(C)CC(N(C)C)C1(c2ccc(Cl)cc2)CCC1` (configuration not stated), in assay [1], the max response is 6.63% (inactive).

As for `C=C1CC[C@@]2(O)[C@H]3Cc4ccc(O)c5c4[C@@]2(CCN3CC2CC2)[C@H]1O5`, the max response in assay [1] is 7.59% (inactive).

In the case of `N#CC(C#N)=Cc1ccc(O)c(O)c1`, the outcome in [3], in assay [4] and in assay [5] was inactive. For the same compound, the max response in assay [1] is 25.4% (inactive).

In the case of `CN(C)CCC=C1c2ccccc2CCc2ccccc21`, the Potency result in assay [6] is “inactive”. In addition, in assay [1], the Potency is 1.26 µM (active).

In the case of `C#CCN(C)[C@H](C)Cc1ccccc1`, the max response in assay [1] was -11.5% (inactive).

Turning to `Oc1cc(Cl)ccc1Oc1ccc(Cl)cc1Cl`, in assay [6], the Potency entry was “inactive”. Further, the remaining parasite growth % (stronger effect = lower value) in [7] was found to be 0.738%.

For `C[C@]12C/C(=C/O)C(=O)C[C@@H]1CC[C@@H]1[C@@H]2CC[C@@]2(C)[C@H]1CC[C@]2(C)O`, the max response in assay [8] was -10.8% (inactive) and -7.35% (inactive). In assay [9], the Potency is 50.1 µM (active).

With `Cc1cc(SCc2sc(-c3ccc(C(F)(F)F)c(F)c3)nc2C)ccc1OCC(=O)O`, in [8], the max response is -13% (inactive). Further, in [9], the Potency is 50.1 µM (active).
